Sfp PPTase inh – blocks B. subtilis Sfp PPTase activity. Biochemical Sfp PPTase activity, qHTS. actives 3.5% (n = 310,000). Q9F4F7. Potency, µM, without a hit: largest response in the series, negative = inhibition, actives largely listed as inhibitors;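 further: the enzyme is Sfp with the accession as filed and its product quenches rhodamine fluorescence; 0% = enzyme reaction without inhibitor and -100% = no enzyme wells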
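After 15 min at room temperature with compound, 15 nM Sfp received 5 uM rhodamine-CoA plus 12.5 uM BHQ-2-ybbR (50 mM Hepes pH 7.6, 10 mM MgCl2). Rate came from the fluorescence difference over 30 min, ex 525/em 598 nm.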
PLK1 PBD block – blocks phosphopeptide binding to human PLK1 polo-box domain. Plk1 PBD binding of FITC phosphopeptide, fluorescence polarization. Potency, µM, inactives show max response, negative = inhibition, most hits filed as inhibitors. actives 2.8% (n = 360,000). AID 720504; further: series mostly up to about 57 µM; on the % scale 0 is the no-effect control and ±100 the full control effect; nearly all actives have a fitted effect of over 65% in size
HP1b binding inh – inhibitors of HP1-beta chromodomain binding to methylated histone tails | P83916 | AlphaScreen HP1-beta / biotin-H3K9me3 peptide binding | Potency, µM (titrated, usually from 114 µM), inactives show at the highest dose activity change, negative = inhibition, actives largely listed as inhibitors | actives 0.56% (n = 390,000) | AID 540317; further: nearly all actives have a fitted effect of over 70% in size
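AlphaScreen: HP1-beta (50 nM) preformed 30 min with biotin-H3(1-18)K9me3 peptide (50 nM) in PBS pH 7.4, 0.01% Tween-20. Compound added for 30 min at RT, then streptavidin donor/nickel chelate acceptor beads (10 ug/mL) for 30 min.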
G9a block – inhibitors of human histone lysine methyltransferase G9a. Q96KQ7. G9a H3K9 monomethylation, AlphaScreen, 2 h. Potency, µM (titrated, usually from 102 µM), inactives show top-dose activity, negative = inhibition, most hits filed as inhibitors. actives 8.8% (n = 350,000); further: on the % scale 0 is the no-effect control and ±100 the full control effect; nearly all actives have a fitted effect of over 75% in size
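G9a (20 nM) preincubated 15 min RT with compounds, then 500 nM biotinylated H3K9 peptide and 20 uM SAM added; 2 h RT reaction. Monomethyl-H3K9 product detected by AlphaScreen with anti-H3K9me1 antibody, streptavidin donor and anti-rabbit IgG acceptor beads.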
BAZ2B block – inhibitors of human BAZ2B bromodomain; actives 4.4% (n = 360,000); AlphaScreen BAZ2B-H3K14Ac peptide displacement; Q9UIF8; Potency, µM (doses to about 114 µM), inactives show at the highest dose activity change, negative = inhibition, actives largely listed as inhibitors; further: on the % scale 0 is the no-effect control and ±100 the full control effect; nearly all actives have a fitted effect of over 60% in size
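Inhibition is scored as reduced AlphaScreen emission. The BAZ2B/b-H3(5-23)K14Ac complex (50 nM each) in PBS pH 7.4, 0.01% Tween-20 meets compound (up to 110 uM) for 30 min at RT before bead addition.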
JMJD2A Tudor – inhibitors of human JMJD2A Tudor domain | O75164 | AlphaScreen JMJD2A-Tudor / H3K4me3 peptide binding | Potency, µM (doses to about 114 µM), for inactives: at the top dose activity change, negative = inhibition, hits mostly inhibitors | actives 4.4% (n = 390,000) | AID 504339; further: on the % scale 0 is the no-effect control and ±100 the full control effect; nearly all actives have a fitted effect of over 50% in size
Target sequence (O75164 whole entry, looked up, the tested form may be a part): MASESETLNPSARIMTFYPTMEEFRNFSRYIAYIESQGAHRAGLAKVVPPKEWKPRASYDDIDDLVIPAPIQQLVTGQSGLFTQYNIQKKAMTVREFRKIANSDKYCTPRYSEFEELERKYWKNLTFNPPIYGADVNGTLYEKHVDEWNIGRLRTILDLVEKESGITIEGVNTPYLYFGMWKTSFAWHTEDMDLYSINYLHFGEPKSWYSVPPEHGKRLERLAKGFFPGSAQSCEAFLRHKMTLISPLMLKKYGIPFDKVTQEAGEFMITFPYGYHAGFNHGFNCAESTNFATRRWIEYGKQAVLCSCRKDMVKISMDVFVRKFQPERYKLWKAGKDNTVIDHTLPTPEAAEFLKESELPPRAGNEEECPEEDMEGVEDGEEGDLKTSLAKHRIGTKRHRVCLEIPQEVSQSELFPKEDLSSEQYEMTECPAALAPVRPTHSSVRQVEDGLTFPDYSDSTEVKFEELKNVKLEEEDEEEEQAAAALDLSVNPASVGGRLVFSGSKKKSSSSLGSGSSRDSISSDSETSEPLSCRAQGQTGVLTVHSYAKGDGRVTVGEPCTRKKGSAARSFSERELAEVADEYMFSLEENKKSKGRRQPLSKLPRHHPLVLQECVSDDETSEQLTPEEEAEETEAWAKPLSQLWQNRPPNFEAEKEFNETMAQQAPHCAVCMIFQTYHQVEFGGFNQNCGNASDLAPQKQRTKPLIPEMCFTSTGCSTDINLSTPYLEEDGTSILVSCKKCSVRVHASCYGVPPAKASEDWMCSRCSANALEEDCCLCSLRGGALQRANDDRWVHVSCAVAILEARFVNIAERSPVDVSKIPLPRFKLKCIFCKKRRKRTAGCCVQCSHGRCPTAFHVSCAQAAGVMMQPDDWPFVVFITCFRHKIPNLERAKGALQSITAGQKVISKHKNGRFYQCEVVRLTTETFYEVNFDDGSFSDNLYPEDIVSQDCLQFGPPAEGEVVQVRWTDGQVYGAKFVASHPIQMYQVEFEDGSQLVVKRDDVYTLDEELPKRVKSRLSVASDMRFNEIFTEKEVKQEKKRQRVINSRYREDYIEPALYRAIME
Active calls of the source: *; [ ] = remark or other dose. Only some compounds are listed: those with a hit (about 12% of all), similar ones and a draw of the others. The call rests on the fitted dose curve; in most records, active means well fitted curve in the direction sought with a large enough effect; inconclusive means small, poorly fitted or top-dose-only effect, or another doubt; inactive means no such curve, though single readings can be large; an effect the other way counts as inactive or inconclusive. Potency means the concentration at half of the fitted maximal effect.

Screening CCOc1cc(N2CCOCC2)c(OCC)cc1NC(=O)Cc1ccccc1 returned Sfp PPTase inh -6%, PLK1 PBD block -10%, HP1b binding inh 3%, BAZ2B block inconclusive and JMJD2A Tudor -31%.
Screening COCCN(C(=O)c1cccc(N2C(=O)CCC2=O)c1)c1nc(-c2ccc([N+](=O)[O-])cc2)cs1 returned PLK1 PBD block -20%, HP1b binding inh -11%, G9a block -48%, BAZ2B block -27% and JMJD2A Tudor -32%.
`N#C/C(=C\c1ccc(-c2ccc(C(=O)O)cc2)o1)C(=O)NCC1CCCO1` (centres undefined) gave Sfp PPTase inh 4%, PLK1 PBD block -5%, HP1b binding inh 8%, G9a block 10µM*, BAZ2B block inconclusive and JMJD2A Tudor -17%.
`CC(NCc1ccco1)C(=O)N1CCc2ccccc2C1` (centres undefined) gave Sfp PPTase inh -3%, PLK1 PBD block -2%, HP1b binding inh inconclusive, G9a block inconclusive, BAZ2B block 56µM* and JMJD2A Tudor 11µM*.
`Cc1cc(NC(=O)C(C)(C)C)cc(-c2nc3ncccc3o2)c1O` gave HP1b binding inh 32%, G9a block -24%[59 µM], BAZ2B block -21% and JMJD2A Tudor -3%.
CNC(=S)N(Cc1ccc(Cl)cc1)Cc1cccs1 was read as Sfp PPTase inh 8%, PLK1 PBD block -4%, HP1b binding inh 47%, G9a block 43%, BAZ2B block 8% and JMJD2A Tudor 6%.
For COc1ccc(N2CCN(CCNS(=O)(=O)c3cccc4nsnc34)CC2)cc1 the results were Sfp PPTase inh 20%, PLK1 PBD block 27µM*, HP1b binding inh -30%, G9a block inconclusive, BAZ2B block -39% and JMJD2A Tudor -18%[11.4 µM].
CCC(C)NS(=O)(=O)c1ccc(NS(=O)(=O)c2ccc(F)cc2)cc1 (centres undefined) was read as Sfp PPTase inh 7%, PLK1 PBD block -1%, HP1b binding inh 30%, G9a block 2%[12.7 µM], BAZ2B block -1% and JMJD2A Tudor -8%.
Screening O=C(COC(=O)c1ccccc1)Nc1ncc([N+](=O)[O-])s1 returned PLK1 PBD block 21µM*, HP1b binding inh inconclusive and JMJD2A Tudor 20µM*.
Screening CN(C(=O)c1ccncc1)c1nnc(-c2ccccn2)s1 returned Sfp PPTase inh 8%, PLK1 PBD block -6%, HP1b binding inh 16%, G9a block -4%[12.7 µM], BAZ2B block 56µM* and JMJD2A Tudor -28%.
Screening Cc1ccc(-c2nc(=Nc3ccccc3)sn2-c2ccccc2)cc1 returned HP1b binding inh -30%[57 µM] and JMJD2A Tudor -24%[57.1 µM].
Cc1ccc(CN2C(=O)C(O)(CC(=O)c3ccc(C)cc3)c3ccccc32)cc1 (centres undefined) was read as HP1b binding inh inconclusive, G9a block 11µM*, BAZ2B block 13µM* and JMJD2A Tudor 50µM*.
Screening Cc1ccccc1CNCCSc1nnnn1C returned HP1b binding inh 26%, G9a block 6%[59 µM], BAZ2B block -16% and JMJD2A Tudor -8%.
`COc1ccccc1C(=O)NCCC(=O)N1CCN(S(=O)(=O)c2ccccc2C(F)(F)F)CC1` gave PLK1 PBD block -4%, HP1b binding inh 26%, G9a block -19%, BAZ2B block 3% and JMJD2A Tudor -2%.
For CCCN(C(=O)c1coc(=O)c2ccccc12)c1ccccc1C the results were HP1b binding inh 23%, G9a block 2%[59 µM], BAZ2B block 10% and JMJD2A Tudor 6%.
O=S(=O)(c1cccnc1)N1CCn2cccc2C1c1ccccc1F (centres undefined) was read as PLK1 PBD block -9%, HP1b binding inh -17%, G9a block 45µM*, BAZ2B block inconclusive and JMJD2A Tudor -26%.
`O=C(N/N=C/c1ccccn1)C(O)c1ccccc1` (centres undefined) gave Sfp PPTase inh inconclusive, PLK1 PBD block -6%, HP1b binding inh 21%, G9a block 0.71µM*, BAZ2B block inconclusive and JMJD2A Tudor -25%.
`O=C(CSc1nnc(-c2ccco2)o1)N1CCN(c2ccccc2)CC1` gave Sfp PPTase inh 16%, PLK1 PBD block 30µM*, HP1b binding inh -8%, G9a block 4%, BAZ2B block -3% and JMJD2A Tudor inconclusive.
Screening CCCCNc1nc(C)nc2c1nc(C)n2CCC returned Sfp PPTase inh 29%.
`CN(C)CCN1C(=O)C(=O)/C(=C(/O)c2ccc(F)cc2)C1c1ccccc1F` (centres undefined) gave Sfp PPTase inh -4%, PLK1 PBD block -7%, HP1b binding inh 14%, G9a block 79µM*, BAZ2B block -35% and JMJD2A Tudor -21%.
`CCOC(=O)N1CCC(N2CCN(S(=O)(=O)c3ccc(OC)cc3)CC2)CC1` gave Sfp PPTase inh 4%, PLK1 PBD block 7%, HP1b binding inh -11%, G9a block inconclusive, BAZ2B block -10% and JMJD2A Tudor 18µM*.
For C=CCC(O)(/C=C/c1ccccc1)c1ccccc1 (centres undefined) the results were Sfp PPTase inh -19%.
Screening CCc1ccc(Sc2cc(C(=O)NCc3ccccc3OC)c3ccccc3n2)cc1 returned HP1b binding inh 39%, G9a block 15%[59 µM], BAZ2B block 9% and JMJD2A Tudor -8%.
For O=C1CC(SCc2nc3ccccc3[nH]2)C(=O)N1c1ccc(F)cc1 (centres undefined) the results were Sfp PPTase inh -22%, PLK1 PBD block -21%, HP1b binding inh 50%, G9a block inconclusive, BAZ2B block -23% and JMJD2A Tudor -27%.
`COC(=O)c1ccc(C2NC(=S)N(c3ccccc3)C(C)=C2C(=O)Nc2ccccc2OC)cc1` (centres undefined) gave Sfp PPTase inh 7%, PLK1 PBD block -6%, HP1b binding inh 7%, G9a block -20%[59 µM], BAZ2B block -32% and JMJD2A Tudor -20%.
`Fc1ccccc1CSc1nnc(-c2cnccn2)n1Cc1ccco1` gave Sfp PPTase inh 3%, PLK1 PBD block -1%, HP1b binding inh 8%, G9a block -16%[59 µM], BAZ2B block -21% and JMJD2A Tudor -24%.

Bioassay records: PubChem BioAssay, National Center for Advancing Translational Sciences (NCATS)
